21 compounds from PubChem BioAssay (NCI) can be followed below.

This is part of a sample that, as a whole, favours compounds with a hit. Of some 79,000 tested, about 15% had one in any assay. Unmarked numbers belong to inactive results. Calls of active or inactive are those of the source. Rule as the data show it: active = growth inhibition above about 70%; inactive = the rest.

Assay [1] in a line: NCI Yeast Anticancer Drug Screen. Data for the rad50 strain (AID 155).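 Also: 0% = growth of vehicle-only cultures of the same strain.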 The following applies: S. cerevisiae rad50 strain growth inhibition; at 50.0 µM; stronger effect = higher value. Summed up: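 Readout: growth inhibition relative to vehicle-treated cultures. Compound exposure was carried out in a genetically defined yeast strain deficient in DNA damage repair.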
Assay [2] can be described thus: NCI Yeast Anticancer Drug Screen. Data for the mec2-1 strain (AID 157). The following applies: S. cerevisiae mec2-1 strain, at 50.0 µM, stronger effect = higher value. In outline: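 Mutant yeast (mec2-1) grown with compound; growth inhibition relative to vehicle control reported.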
Assay [3] can be described thus: NCI Yeast Anticancer Drug Screen. Data for the sgs1 mgt1 strain (AID 161).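 Also: 0% = growth of cultures given vehicle only.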 The following applies: S. cerevisiae sgs1 mgt1 strain, at 50.0 µM, stronger effect = higher value. In outline: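 Compounds are added to genetically altered yeast, and growth is compared with cultures given vehicle alone to give percent inhibition.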
Assay [4] in a line: NCI Yeast Anticancer Drug Screen. Data for the cln2 rad14 strain (AID 165).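 Also: 0% = growth equal to vehicle treated cultures.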 The following applies: S. cerevisiae cln2 rad14 strain, at 50.0 µM, stronger effect = higher value. Summed up: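 Readout is yeast growth inhibition versus vehicle-treated controls, using a strain with cln2 and rad14 alterations exposed to compound.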
Assay [5] can be described thus: NCI Yeast Anticancer Drug Screen. Data for the bub3 strain (AID 167). The following applies: S. cerevisiae bub3 mutant strain, at 50.0 µM, stronger effect = higher value. Summed up:
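Readout: yeast growth inhibition, expressed relative to vehicle-only wells. The test organism is a mutant strain from a panel with lesions in DNA repair or checkpoint genes.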

Assay [6] in a line: NCI Yeast Anticancer Drug Screen. Data for the mlh1 rad18 strain (AID 175). The following applies: S. cerevisiae mlh1 rad18 strain growth inhibition; at 50.0 µM; stronger effect = higher value. Summed up: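 Genetically defined yeast (DNA repair-deficient) exposed to compounds; growth inhibition determined relative to vehicle.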

For the compound `O=C1CCC2=NCc3c(ccc4ccccc34)N12`, the growth inhibition in assay [1] was 4.7%; in assay [2] it was -0.85%; in assay [3] it was -12.9%; in assay [4] it was -42.9%; in assay [5], -12.3%; in assay [6] it was -4%.
As for `CCOC(=O)c1[nH]c(Cc2[nH]c(Cc3[nH]c(C(=O)OCC)c(C)c3C(=O)OCC)c(C(=O)OCC)c2C)c(C(=O)OCC)c1C`, the growth inhibition was 36.1% in assay [1]; 21.2% in assay [2]; 45.2% in assay [3]; 37.5% in assay [4]; 24.7% in assay [5]; 8.55% in assay [6].
Regarding `Nc1ccccc1SC1CC(=O)N(c2ccc(Br)cc2)C1=O` (stereo unspecified), the growth inhibition is 13.2% in assay [1]; 3.4% in assay [2]; 2.75% in assay [3]; 10.8% in assay [4]; 26.6% in assay [5]; 12.3% in assay [6].
With `CCC(C)CC(C)C1=NC(C)(C)CC(C)O1` (stereo unspecified), the growth inhibition in assay [1] was 3.65%; in assay [2] it was -6.55%; in assay [3], 0.75%; in assay [4], -16.6%; in assay [5] it was 0.2%; in assay [6], 8.3%.
For the compound `CC1=C(C(=O)Nc2c(C)cccc2C)C(c2ccccc2Cl)C(C(=O)Nc2c(C)cccc2C)=C(C)N1`, the growth inhibition is -39.4% in assay [1]; -6.4% in assay [2]; -27.4% in assay [3]; -20.9% in assay [4]; -13.8% in assay [5]; -11.7% in assay [6].
On to `CCOC(=O)/C(=C/c1ccc(C#N)cc1)N(CC)CC`, for which the growth inhibition in assay [1] was -3.95%; in assay [2], -13.1%; in assay [3], -9%; in assay [4] it was 24.4%; in assay [5], -3.9%; in assay [6], -9.25%.
For the compound `CC(C)(C)NC(=S)N/N=C/c1ccccn1`, the growth inhibition in assay [1] was 77.2% (active); in assay [2], 85.2% (active); in assay [3] it was 90.5% (active); in assay [4], 88.3% (active); in assay [5], 89.7% (active); in assay [6], 89.7% (active).
As to `Cc1ccc(/C=C/C(=O)c2c([O-])on[n+]2-c2ccccc2)cc1`, the growth inhibition was 2.6% in assay [1]; -7.85% in assay [2]; 21.9% in assay [3]; 14.9% in assay [4]; 5% in assay [5]; -4.8% in assay [6].
As to `CCOC(=O)/C=C(/OCC)c1cccc(Cl)c1`, the growth inhibition in assay [1] was 9.4%; in assay [2], -5.95%; in assay [3], 13.8%; in assay [4], 16.3%; in assay [5], 39.4%; in assay [6], -1.85%.
Consider `FC1=C2C3CCC(C3)C2C1(F)F` (stereo unspecified), for which the growth inhibition was 12.1% in assay [1]; 4.1% in assay [2]; 20.1% in assay [3]; 16.9% in assay [4]; 2.7% in assay [5]; 17.1% in assay [6].
As to `CCOC(=O)/C(C)=C(/C)Nc1ccccc1`, the growth inhibition in assay [1] was 1.45%; in assay [2] it was 3.8%; in assay [3], -1.25%; in assay [4] it was -28.9%; in assay [5] it was -10.1%; in assay [6], 2.7%.
As to `Nc1nc2nc(Br)[nH]c2c(=O)[nH]1`, the growth inhibition was -5.5% in assay [1]; -7.9% in assay [2]; -29.3% in assay [3]; -17.2% in assay [4]; -14.2% in assay [5]; -33.9% in assay [6].
As for `Nc1ncnc2c1ncn2CCCCCO`, the growth inhibition in assay [1] was 5.15%; in assay [2], 49.7%; in assay [3], 13.7%; in assay [4], 7.35%; in assay [5], 3.45%; in assay [6], 13.3%.
For the compound `CCCC[n+]1cc(C(N)=O)cc2ccccc21`, the growth inhibition in assay [1] was -3.9%; in assay [2] it was 7.3%; in assay [3] it was 3.25%; in assay [4], -44.5%; in assay [5] it was 5.7%; in assay [6], 9.45%.
For `O=C(C[n+]1cccc(CO)c1)c1ccc(-c2ccc(C(=O)C[n+]3cccc(CO)c3)cc2)cc1`, the growth inhibition is 22.8% in assay [1]; 5.35% in assay [2]; 31.7% in assay [3]; -4.7% in assay [4]; -1.7% in assay [5]; 11.7% in assay [6].
For the compound `O/N=C1\CC2(N3CCOCC3)CCC1(c1ccccc1)CC2`, the growth inhibition in assay [1] is 11.5%; in assay [2], -12.3%; in assay [3] it was 54.1%; in assay [4], 20.9%; in assay [5], 38%; in assay [6] it was 11.9%.
Consider `Clc1ccccc1NCSC1=NCCS1`, for which the growth inhibition was 5.95% in assay [1]; -15.8% in assay [2]; 3.9% in assay [3]; -19.6% in assay [4]; -3.85% in assay [5]; 20.8% in assay [6].
Consider `CCCCCCCCCC1OCC(COCC)O1` (stereo unspecified), for which the growth inhibition is -2.6% in assay [1]; -9% in assay [2]; 7.5% in assay [3]; -17.4% in assay [4]; 14.8% in assay [5]; -7.15% in assay [6].
`CCC(=O)OC(OC(=O)CC)c1ccc2c(c1)OCO2`: the growth inhibition was -4.6% in assay [1]; 0.7% in assay [2]; 4.45% in assay [3]; -18.9% in assay [4]; 7.75% in assay [5]; -1% in assay [6].
For `O=C(Nc1cccc2ccccc12)c1ccccc1`, the growth inhibition in assay [1] was 18.4%; in assay [2], -38.2%; in assay [3], -0.25%; in assay [4] it was -37.2%; in assay [5], -9.45%; in assay [6] it was 19.4%.
Take `Nc1nc(CCC(=O)Nc2cccc(C(F)(F)F)c2)cc(-c2ccc3ccccc3c2)n1`: the growth inhibition in assay [1] is -8.3%; in assay [2], -23.5%; in assay [3], -77.7%; in assay [4], -10.2%; in assay [5] it was -5.5%; in assay [6] it was -31.6%.
